Screening data (PubChem)
Hits are enriched below; roughly 7.4% of the tested compounds scored in any of these assays.
NPC1 promoter act = activates the NPC1 promoter | Huh7 NPC1 promoter luciferase reporter, 24 h | Potency, µM (highest dose often 9.22 µM), most hits filed as activators | 2.4% of 320,000 active | AID 485313; further: nearly all actives have a fitted effect of over 60% in size
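Readout is luciferase luminescence, reflecting NPC1 promoter activation in stably transfected Huh7 cells after 24 h compound exposure at 37 °C in reduced-serum medium with 10% FBS.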
ELG1 genotoxic = genotoxicity induction in ELG1-luciferase HEK293T cells. HEK293T ELG1-luciferase reporter, luminescence, 16 h. Potency, µM (highest dose often 46 µM), hits mostly activators. 1.3% of 330,000 active; further: nearly all actives have a fitted effect of over 60% in size
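Luminescence read-out: rising ELG1-luciferase signal, reflecting elevated ELG1 protein under genetic stress, flags genotoxic compounds. Cells were treated for 16 hr at 37 °C before ONE-Glo detection.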
Rab9 promoter act = activates the Rab9 promoter. Huh7 Rab9 promoter-luciferase reporter, luminescence, 24 h. Potency, µM (highest dose often 9.22 µM), actives largely listed as activators. 2.8% of 320,000 active. AID 485297; further: nearly all actives have a fitted effect of over 60% in size
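Cell-based reporter: Huh7 stable for Rab9 promoter-driven luciferase, plated in reduced-serum medium with 10% FBS at 1500 cells/well, compound-treated 24 h at 37 °C, luminescence read after 10 min reagent.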
FLuc counter = counter-screen for miR-21 project: firefly luciferase inhibitors or activators; P08659; purified FLuc, Km substrates, luminescence inhibition; Potency, µM (highest dose often 57.5 µM), most hits filed as inhibitors; 6.9% of 360,000 active; further: nearly all actives have a fitted effect of over 55% in size
Target sequence (P08659 whole entry, looked up): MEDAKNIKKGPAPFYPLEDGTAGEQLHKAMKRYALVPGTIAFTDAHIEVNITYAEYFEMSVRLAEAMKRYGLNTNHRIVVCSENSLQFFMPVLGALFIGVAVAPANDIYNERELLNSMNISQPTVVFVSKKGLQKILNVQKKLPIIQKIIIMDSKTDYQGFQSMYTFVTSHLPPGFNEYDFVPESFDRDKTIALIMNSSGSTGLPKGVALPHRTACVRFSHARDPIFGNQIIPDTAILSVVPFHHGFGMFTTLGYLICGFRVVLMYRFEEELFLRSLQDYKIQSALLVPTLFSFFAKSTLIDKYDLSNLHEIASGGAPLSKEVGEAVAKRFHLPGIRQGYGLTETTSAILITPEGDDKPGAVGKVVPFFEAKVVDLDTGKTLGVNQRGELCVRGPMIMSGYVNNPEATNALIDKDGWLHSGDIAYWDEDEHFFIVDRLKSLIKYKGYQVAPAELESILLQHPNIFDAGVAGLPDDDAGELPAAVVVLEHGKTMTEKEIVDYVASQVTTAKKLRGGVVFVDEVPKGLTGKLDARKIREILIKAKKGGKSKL
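Purified P. pyralis luciferase (10nM final) with 10uM D-luciferin and 10uM ATP (Km levels) in 50mM Tris acetate pH 7.5, 10mM Mg acetate, 0.01% Tween-20, 0.05% BSA; qHTS 6-point titration, ~60 µM downward; luminescence read.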
SMN2 splice up = increases expression of the SMN2 splice variant | HEK293 SMN2-luciferase splicing reporter, luminescence, 30-36 h | Potency, µM (highest dose often 46.1 µM), usual class: activators | 2.8% of 210,000 active | AID 1458; further: nearly all actives have a fitted effect of over 55% in size
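HEK293 cells carry an SMN2 minigene-luciferase reporter in which exon 7 inclusion puts luciferase in frame. Cells were seeded at 2000 cells/well, attached for 10-12 hours, then exposed to compounds for 30-36 hours at 37C before ONE-Glo luminescence.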
Hits are given with their value; i = inactive; ? = inconclusive; nt = no result shown; [ ] = another dose, or the depositor's remark. The call rests on the fitted dose curve; in most records, active means well fitted curve in the direction sought with a large enough effect; inconclusive means small, poorly fitted or top-dose-only effect, or another doubt; inactive means no such curve, though single readings can be large; an effect the other way counts as inactive or inconclusive.

SMILES | NPC1 promoter act | ELG1 genotoxic | Rab9 promoter act | FLuc counter | SMN2 splice up
Cc1ccc(NC(=O)c2cc3ccccn3n2)cc1F | nt | nt | nt | 2.39µM | nt
COc1ccc(-c2nnc(SCC(=O)c3ccc[nH]3)o2)cc1 | 3.2µM | ? | 1.6µM | 4.3µM | 8.9µM
COC(=O)C(C)Sc1ncnc2c1nnn2-c1ccc(F)cc1 (stereo not given) | ? | ? | i | 8.49µM | i
CC(C)(C)c1ccc(C(=O)NCCCNC(=O)c2ccccn2)cc1 | i | i | i | 17µM | nt
CC(C)(C)c1cc(C(=O)N/N=C/c2cc3c(cc2Br)OCO3)n[nH]1 | i | i | i | i | nt
Cc1cc(N2CCOCC2)n2nc(C(F)(F)F)c(-c3ccccc3)c2n1 | i | i | i | i | nt
Cc1[nH]n(-c2ccccc2)c(=O)c1/C=N/O | i | i | i | i | i
Nn1c(SCC(=O)Nc2ccc3c(c2)OCCO3)nncc1=O | i | i | i | 21µM | nt
CCCCCc1nn2cc(-c3ccccc3)nc2s1 | nt | nt | nt | 0.43µM | 7.1µM
Cn1c(NCc2cccs2)nc2ccccc21 | i | 23µM | ? | ? | 11µM
CCCCCSc1ncnc2c1sc1nc(N3CCOCC3)c3c(c12)CCCC3 | nt | nt | nt | i | i
Cc1ccc(C)c(NC(=O)c2ccc3c(=O)n4c(nc3c2)CCC4)c1 | ? | i | ? | 15µM | nt
C(=N\Nc1ccccn1)/c1ccc2c(c1)OCCO2 | 1.3µM | 2.1µM | 0.56µM | 1.7µM | 2.5µM
O=C(COC(=O)COc1ccccc1[N+](=O)[O-])NCc1ccc2c(c1)OCO2 | nt | i | nt | nt | nt
O=c1[nH]cnc2scc(C3COc4ccccc4O3)c12 (stereo not given) | i | i | i | ? | i
O=C(Nc1ccc2c(c1)OCCO2)c1cc2sccc2n1Cc1ccccc1 | i | i | ? | 21µM | i
COc1ccc(C(=O)NC2CCc3ccccc32)cc1OC1CCN(C(C)C)CC1 (stereo not given) | i | ? | i | i | nt
COc1ccccc1OCC(=O)Nc1cccc(-c2nnc(-c3ccco3)o2)c1 | i | i | i | 12µM | 17.8µM
Nc1ccc(-c2nc3ccc(-c4nc5ccc(N)cc5[nH]4)cc3[nH]2)cc1 | i | nt | i | nt | ?
COCC(C)n1c(C)cc(C(=O)COC(=O)c2nn(C)c(=O)c3ccccc23)c1C (stereo not given) | nt | i | nt | nt | nt
CC1CCN(CCCn2c(=S)[nH]c3c(sc4ccccc43)c2=O)CC1 | i | i | i | 15µM | i
N#C/C(=C(/O)COC(=O)Cc1c[nH]c2ccccc12)c1nc2ccccc2[nH]1 | i | i | i | 15.1µM | i
Cc1cc(O)c(C(=O)/C=C/c2ccc(C(C)C)cc2)c(=O)o1 | ? | ? | 2.8µM | 3.4µM | nt
CCCn1nnc(NC(=O)c2cccc(OCC(C)C)c2)n1 | i | i | i | ? | i
Cc1nn(-c2ccccc2)c(Cl)c1/C=N/NC(=O)CNc1n[nH]c(=O)[nH]c1=O | i | i | i | ? | i
SMILES | NPC1 promoter act | ELG1 genotoxic | Rab9 promoter act | FLuc counter | SMN2 splice up
O=C(CSc1nc2ccccc2o1)Nc1nncs1 | i | i | i | i | i
Cc1ccc(/C=C2\C(=O)ON=C2c2ccccc2)o1 | i | i | i | 1.1µM | nt
COc1cccc(-c2cn3nc4c(nc3n2)CCCC4)c1 | 0.631µM | ? | 0.708µM | 0.757µM | 1.58µM
O=C(Nc1ccc2c(c1)OCCO2)c1cc2sccc2n1Cc1ccc(F)cc1 | i | i | i | ? | i
Fc1ccc(N2CCN(c3cnc4ccccc4n3)CC2)cc1 | 2.8µM | ? | 3.5µM | 11µM | nt
Cc1nn(-c2ccccn2)c(C)c1Oc1ccccc1O | i | i | i | i | i
O=C(C1CC1)N1CCc2cc(Br)cc(S(=O)(=O)N3CCN(c4cccc(C(F)(F)F)c4)CC3)c21 | nt | nt | nt | i | i
O=C(Nc1cccc(-c2csc(Nc3ccccc3)n2)c1)c1ccccc1 | ? | i | ? | 1.7µM | nt
CCC(=O)Nc1ccc(NC(=O)CSc2nnnn2C(C)C)cc1 | i | i | i | i | i
COc1ccccc1CN1CCC(CNC(=O)c2cnn(-c3ccc(Cl)cc3)c2C2CCN(C(=O)OC(C)(C)C)CC2)CC1 | nt | nt | nt | i | nt
CCOC(=O)Cc1c(C)nc2c(-c3ccccc3)cnn2c1C | i | i | i | ? | i
Cc1cc(O)c(C(=O)/C=C/c2ccccc2)c(=O)o1 | i | i | i | 19µM | nt
Cc1cccc(/C=C/c2nc3ccccc3c(=O)[nH]2)c1 | ? | 8.2µM | ? | 1.07µM | 4.47µM
CC(C)CCNC(=O)CN(C(=O)CCC(=O)Nc1nccs1)c1ccc2c(c1)OCCO2 | i | 21µM | i | ? | nt
N#C/C(C(=O)Nc1ccc(Cl)cc1)=C(/S)Nc1ccccc1 | i | i | i | 15µM | nt
Cc1cc(C)n2nc(-c3ccsc3-n3c(C)ccc3C)cc2n1 | i | i | i | i | i
O=C(Cc1ccc(Cl)cc1)Nc1ccc(-c2cc3ccccc3oc2=O)c(Cl)c1 | i | i | i | i | i
COc1ccc(C2=NOC(CN3C(=O)c4ccccc4S3(=O)=O)C2)cc1 (stereo not given) | 1.3µM | ? | 0.89µM | 2.1µM | ?
Cc1ccc(C)c(NC(=O)Cn2c(=O)n(CC(=O)NCCc3ccccc3)c(=O)c3ccccc32)c1 | nt | nt | nt | i | i
Cc1ccccc1S(=O)(=O)Cc1ccc(C(=O)N2CCN(c3ccccc3F)CC2)o1 | i | i | i | i | nt
CCS/C(N)=N/N=C/c1cc(C)ccc1O | 1.58µM | 1.16µM | ? | 0.953µM | 11.2µM
O=C(Nc1ccc2c(c1)OCO2)c1c(Cl)nc2sccn12 | ? | ? | 3.2µM | ? | ?
Cc1nc(-c2coc3cc(OCC(=O)O)ccc3c2=O)cs1 | i | i | i | 1.9µM | i
